Compounds without any hit were thinned out: in the full panel of roughly 79,000, 15% have a hit. Unmarked numbers belong to inactive results. Active and inactive are the calls of the source. Rule as the data show it: active = growth inhibition above about 70%; inactive = the rest.
Experiment: NCI Yeast Anticancer Drug Screen. Data for the mec2-1 strain (AID 157)
Conditions: S. cerevisiae mec2-1 strain, stronger effect = higher value
Description: Growth inhibition of yeast strains with defined genetic alterations is measured as a screen for potential anti-cancer activity. Selected strains with alterations in DNA damage repair or cell cycle control were exposed to compounds and growth inhibition was measured relative to vehicle treated controls. The strain used in this assay is mec2-1

[1] = at 5.0 µM (retest, dose inferred, filed as 0.5)
[2] = at 50.0 µM (retest, dose inferred, filed as 5.0)

SMILES: O=C1/C(=C/c2ccccc2)CCCC1CN1CCCCC1 (stereo not given)
- growth inhibition (at 1.2 µM): 16%
- growth inhibition (at 3.7 µM): 22%
- growth inhibition [1]: 32%
- growth inhibition (at 11.0 µM): 34%
- growth inhibition (at 33.0 µM): 48%
- growth inhibition [2]: 74% (active)
- growth inhibition (at 50.0 µM): 75.2% (active)
- growth inhibition (at 100.0 µM): 57%

SMILES: CCOC(=O)COc1c(OC)cc(C2C3=C(COC3=O)Oc3cc4c(cc32)OCO4)cc1OC (stereo not given)
- growth inhibition (at 1.2 µM): -1%
- growth inhibition (at 3.7 µM): 0%
- growth inhibition [1]: -8%
- growth inhibition (at 11.0 µM): -2%
- growth inhibition (at 33.0 µM): 1%
- growth inhibition [2]: -4%
- growth inhibition (at 50.0 µM): 26.8%
- growth inhibition (at 100.0 µM): 17%

SMILES: CCCCCOC(=S)SC(=O)OCC
- growth inhibition (at 1.2 µM): -3%
- growth inhibition (at 3.7 µM): 3%
- growth inhibition [1]: 27%
- growth inhibition (at 11.0 µM): 26%
- growth inhibition (at 33.0 µM): 48%
- growth inhibition [2]: 95% (active)
- growth inhibition (at 50.0 µM): 98.5% (active)
- growth inhibition (at 100.0 µM): 86% (active)

SMILES: N=C1N=Nc2nc(C3(c4nc5n(c4O)C(=N)N=N5)Cc4ccccc4C3=O)c(O)n21 (stereo not given)
- growth inhibition (at 1.2 µM): 2%
- growth inhibition (at 3.7 µM): 4%
- growth inhibition [1]: 4%
- growth inhibition (at 11.0 µM): 12%
- growth inhibition (at 33.0 µM): 30%
- growth inhibition [2]: 28%
- growth inhibition (at 50.0 µM): 59.1%
- growth inhibition (at 100.0 µM): 87% (active)

SMILES: CN1CCN(C(=O)/C=C/C(=O)c2ccccc2)CC1
- growth inhibition (at 1.2 µM): 2%
- growth inhibition (at 3.7 µM): 12%
- growth inhibition [1]: -3%
- growth inhibition (at 11.0 µM): 35%
- growth inhibition (at 33.0 µM): 67%
- growth inhibition [2]: -3%
- growth inhibition (at 50.0 µM): 95% (active)
- growth inhibition (at 100.0 µM): 94% (active)

— PubChem BioAssay (NCI)
